In the supplement of paper PMC4100887:
± gives the standard deviation of the averaged measurements.

Legend:
IMR-90 = experiment: relative cell viability (ATPlite) vs untreated control (fraction); higher = less toxic; conditions: 1 µM; 72 h
K562 [1] = experiment: as above; conditions: 1 µM; 72 h
K562 [2] = experiment: relative cell viability (ATPlite) vs untreated control, with imatinib (fraction); higher = less toxic; conditions: 1 µM; 72 h; imatinib 0.125 µM

Cc1cncc2cccc(S(=O)(=O)N3CCCN(C(=O)CN)C[C@@H]3C)c12 [Rho Kinase Inhibitor IV]
relative cell viability (IMR-90): 1.05 ± 0.12 | relative cell viability (K562 [1]): 0.809 ± 0.065 | relative cell viability (K562 [2]): 0.669 ± 0.031

NC(=O)c1ccc2nc(-c3ccc(Oc4ccc(Cl)cc4)cc3)[nH]c2c1 [Chk2 Inhibitor II]
relative cell viability (IMR-90): 1.05 ± 0.097 | relative cell viability (K562 [1]): 0.778 ± 0.061 | relative cell viability (K562 [2]): 0.681 ± 0.027

CCCCn1c2ccc(O)cc2c2c3c(c(-c4ccccc4Cl)cc21)C(=O)NC3=O [Wee1 Inhibitor II]
relative cell viability (IMR-90): 0.754 ± 0.44 | relative cell viability (K562 [1]): 0.876 ± 0.086 | relative cell viability (K562 [2]): 0.748 ± 0.1

CCCCc1c(-c2ccc(O)cc2)[nH]c2nccnc12 [Aloisine A, RP107]
relative cell viability (IMR-90): 0.913 ± 0.06 | relative cell viability (K562 [1]): 0.884 ± 0.048 | relative cell viability (K562 [2]): 0.77 ± 0.032

OCC(O)CCO/N=C1\C(c2c(O)[nH]c3ccccc23)=Nc2ccccc21 (stereo not given) [Indirubin Derivative E804]
relative cell viability (IMR-90): 0.974 ± 0.098 | relative cell viability (K562 [1]): 0.753 ± 0.058 | relative cell viability (K562 [2]): 0.644 ± 0.071

CCN(CC)CCCCN1c2ccccc2Oc2ccc(Cl)cc21 [Akt Inhibitor X]
relative cell viability (IMR-90): 0.889 ± 0.093 | relative cell viability (K562 [1]): 0.848 ± 0.089 | relative cell viability (K562 [2]): 0.77 ± 0.061

Cn1nc2c3c(cccc31)C(=O)c1ccccc1-2 [JNK Inhibitor, Negative Control]
relative cell viability (IMR-90): 1.02 ± 0.11 | relative cell viability (K562 [1]): 0.869 ± 0.083 | relative cell viability (K562 [2]): 0.733 ± 0.038

CC(C)(C)c1ccc(S(=O)(=O)Nc2ccc(-n3ccnc3)cc2)cc1 [Stem-Cell Factor/c-Kit Inhibitor, ISCK03]
relative cell viability (IMR-90): 0.897 ± 0.068 | relative cell viability (K562 [1]): 0.818 ± 0.096 | relative cell viability (K562 [2]): 0.742 ± 0.038

CC(C)[C@H](CO)Nc1nc(Nc2cccc(Cl)c2)c2ncn(C(C)C)c2n1 [Purvalanol A]
relative cell viability (IMR-90): 1.04 ± 0.11 | relative cell viability (K562 [1]): 0.885 ± 0.065 | relative cell viability (K562 [2]): 0.75 ± 0.072

COc1ccc(CNc2nc(N(CCO)CCO)nc3c2ncn3C(C)C)cc1 [Cdk2 Inhibitor III]
relative cell viability (IMR-90): 0.927 ± 0.086 | relative cell viability (K562 [1]): 0.855 ± 0.061 | relative cell viability (K562 [2]): 0.772 ± 0.058
